Bioassay records (PubChem BioAssay)
LASV entry inh – inhibitors of Lassa virus binding or cell entry | Lassa virus pseudotype entry inhibition, cell reporter | Potency, µM (highest dose often 37.9 µM), for the others: top-dose activity change, negative = inhibition, usual class: inhibitors | actives 1.2% (n = 300,000); calls by dose curve; tested in HEK293 cells; further: potency means the concentration at half of the fitted maximal effect; on the % scale 0 is the no-effect control and ±100 the full control effect; nearly all actives have a fitted effect of over 50% in size
CHX counter – counter-screen hit for Shiga toxin inhibitors, cycloheximide. cell reporter, cycloheximide protein synthesis inhibition counterscreen. max response, %. actives 12% (n = 300,000); in the data active means max response mostly above about 13%, no sharp cut-off; inactive means mostly below about 14%; further: read at 38.3 µM for the half of the compounds with a filed dose; 0% is about no effect
FMDV antiviral – antivirals against foot and mouth disease virus | FMDV antiviral cell-based qHTS | Potency, µM (titrated, usually from 57.9 µM), for the others: at the top dose activity change, negative = inhibition, most hits filed as inhibitors | actives 1.2% (n = 410,000) | AID 1159524; calls by dose curve; tested in HEK293T cells; further: read-out not given here; potency means the concentration at half of the fitted maximal effect; on the % scale 0 is the no-effect control and ±100 the full control effect; nearly all actives have a fitted effect of over 45% in size
Shiga toxin inh – blocks Shiga toxin action in Vero cells. Vero cells, Shiga toxin protein synthesis inhibition reporter. actives 9.2% (n = 290,000). inhibition, % at 38.7 µM; in the data active means inhibition mostly above about 28%, no sharp cut-off; inactive means mostly below about 43%; further: 0% is about no effect
HCV inhibitor – HCV inhibition; actives 3.4% (n = 340,000); AID 651820; Huh7.5.1 HCVcc-Cre infection, luciferase reporter, 44 h; Potency, µM (series often up to 41.8 µM), without a hit: at the top dose activity change, negative = inhibition, hits mostly inhibitors; active means well fitted inhibition curve with a large enough effect; inconclusive means small, poorly fitted or top-dose-only effect, or another doubt; inactive means no such curve, though single readings can be large or run the other way; further: potency means the concentration at half of the fitted maximal effect; on the % scale 0 is the no-effect control and ±100 the full control effect
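Antiviral activity was scored by luciferase reporter output from cells infected with HCVcc-Cre (~0.5 moi) in presence of compound, 44 h infection period, cells seeded 1,000/well 4 h prior.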
MARV entry inh – Marburg virus entry inhibition; Marburg virus pseudotyped entry inhibition, cell reporter; Potency, µM (doses to about 37.8 µM), for the others: top-dose activity change, negative = inhibition, usual class: inhibitors; actives 1.8% (n = 300,000); AID 540276; calls by dose curve; tested in HEK293 cells; further: potency means the concentration at half of the fitted maximal effect; on the % scale 0 is the no-effect control and ±100 the full control effect
Active calls of the source: *; ? = inconclusive; . = no result given; [ ] = remark or other dose. Hits are enriched below; roughly 13% of the tested compounds scored in any of these assays.

SMILES	LASV entry inh	CHX counter	FMDV antiviral	Shiga toxin inh	HCV inhibitor	MARV entry inh
COC(=O)/C(=C1/Oc2cc(C)oc(=O)c2S1)C(F)(F)F	?	12	28µM*	20	10µM*	?
COc1ccc(C(C(=O)NCCC(C)C)N(CCCO)C(=O)c2snc(C(N)=O)c2N)cc1OC (centres undefined)	.	-2	6%	-6	13%	.
CCN1C(=O)[C@H]2[C@@H](c3ccc(C)cc3)N3C(=O)N(c4ccccc4)C(=O)[C@@]3(CC)[C@H]2C1=O	.	15*	38%	28	6%	.
O=C(Nc1cnccn1)c1ccncc1	9%	1	21%	-2	1%	3%
Cc1ccccc1OCC(=O)Nc1ccccc1-c1ccccc1	.	18*	0%	42*	?	0%
c1ccc2c(c1)c1ccccc1n1c(-c3ccc4c(c3)OCO4)nnc21	2%	-1	25µM*	-35	?	4%
O=C(NCCc1c[nH]c2ccccc12)C(=O)c1c[nH]c2ccccc12	.	-6	7%	-2	6%	.
O=C(Nc1ccc(F)cc1F)c1noc2c1CCC2	?	35*	61%	59*	-8%	0%
CNC(=O)c1ccccc1NC(=O)c1cccc(S(=O)(=O)N2CCCCC2)c1	-18%	-1	3%	-15	-12%	1%[46.1 µM]
COc1cccc(NC(=O)c2sc3nc(N4CCOCC4)c4c(c3c2N)CCCC4)c1	.	25*	0%	30*	-24%	.
CC(=O)c1ccc(NC(=O)C(C)OC(=O)C2CC(=O)N(c3ccc4c(c3)OCCO4)C2)cc1 (centres undefined)	4%	0	-13%	1	32%	?
CC(/C=C/c1ccccc1F)=N\NC(=O)c1cccc(F)c1	?	46*	-11%	65*	?	?
C/C(=N\NC(=O)c1nnn(-c2nonc2N)c1CSc1ccccc1)c1cccnc1	.	-8	1%	-6	7%	.
COc1ccc(-c2nc3cccc(C)n3c2NCc2ccco2)cc1OC	-28%	16*	?	-4	?	?
O=C(Nc1ccc(C(=O)N2CCCCC2)cc1)Nc1cccc(Cl)c1	4%	33*	0%	72*	5%	2%
CCOC(=O)c1c(NC(=O)c2cccs2)sc(C(=O)N(C)C)c1C	4%	-1	25%	-16	13µM*	10%[46.1 µM]
CC(=O)NCCC(=O)Nc1nc2ccc(Oc3ccccc3)cc2s1	?	62*	37%	101*	10%	?
O=C(CCC(=O)N1CCSc2ccccc21)NCc1ccccc1	.	1	-20%	-4	1%	.
Cc1onc(-c2ccccc2)c1C(=O)NNC(=S)NC(=O)c1ccc2c(c1)OCO2	?	46*	-18%	90*	7%	-21%[46.1 µM]
Cc1cccc(-c2noc(CCc3ccccc3)n2)c1	.	40*	55%	81*	-16%	.
Oc1ccc(/C=N/Nc2ccnc3cc(Cl)ccc23)c(O)c1	.	23*	26%	38*	10µM*	2%
COc1ccc(NC(=O)CCSc2nnnn2C)cc1	23%	25*	14%	51	4%	24%
CC(=O)Nc1ccc(NC(=O)CSc2nnnn2-c2ccc3c(c2)OCCO3)cc1	-1%	10	-24%	-3	30%	2%
Cc1ccc(-c2n[nH]c(=S)n2/N=C/c2ccc(C)s2)cc1	1.3µM*	-7	-6%	-17	0%	-10%
CCN(CC)N=Nc1ccc(C(=O)O)cc1	7%	7	5%	-10	1%	5%
SMILES	LASV entry inh	CHX counter	FMDV antiviral	Shiga toxin inh	HCV inhibitor	MARV entry inh
COC(=O)COc1ccc2cc(-c3ccccc3)c(=O)oc2c1	.	-3	6%	-3	17%	.
CC(=O)Nc1ccc(CCCCc2ccccc2)cc1	-11%[46.1 µM]	.	9%	.	-24%	?
CCOc1ccccc1N(CC(=O)NC1CCCCC1)S(=O)(=O)c1ccc(C)cc1	?	2	15%	-6	-13%	3.2µM*
Cc1nc(NCCCn2ccnc2)c2oc3ccccc3c2n1	18%	16*	-19%	33	?	-2%
CN1CCc2nc(SCC(=O)Nc3ccc(OC(F)(F)F)cc3)c(C#N)c(-c3cccs3)c2C1	5%	5	2%	1	13µM*	?
Cc1c(/C(O)=C2\C(=O)C(=O)N(CCCN(C)C)C2c2ccco2)cnn1-c1ccccc1 (centres undefined)	3%[46.1 µM]	.	-21%	.	7%	?
COC(=O)C1=C(N)Oc2c(c(=O)oc3ccccc23)C1c1cccnc1 (centres undefined)	11%	-1	-26%	1	17%	0%
CCOCCCNC(=O)c1c[nH]c2ccc(C)cc2c1=O	?	1	-29%	12	-28%	-1%
COc1ccc(Nc2nc(N)nc(CN(C)C3CCCCC3)n2)cc1	6%	9	16%	15	-8%	19%
CC(C)(C)C1CCc2onc(C(=O)NCc3ccc(F)cc3)c2C1 (centres undefined)	-29%	-3	-13%	4	7%	-30%
CC(=O)c1cc(Cc2csc(C(C)=O)c2)cs1	18%	-4	.	16	4%	14%
O=C(NCC(c1ccco1)N1CCN(c2ccc(F)cc2)CC1)OCc1ccccc1 (centres undefined)	1.3µM*	21	-30%	-6	?	?
CCOC(=O)c1[nH]c2ccccc2c1CCCN1C(=O)c2ccccc2C1=O	-11%	-6	?	-3	?	-3%
Cc1ccc(C)c(Sc2ccc(NC(=O)CCl)cc2)c1	?	-1	20µM*	-14	?	?
O=C(O)Cn1cc(/C=C2\SC(=O)N(c3ccccc3)C2=O)c2ccccc21	28%[46.1 µM]	16*	2%	32	-7%	-2%[46.1 µM]
O=C(Nc1cccc(Cl)c1Cl)c1cc(S(=O)(=O)N2CCCc3ccccc32)ccc1F	-15%[46.1 µM]	.	-13%	.	.	.
COc1ccc(OCC(=O)Nc2nc3ccc(NC(C)=O)cc3s2)cc1	.	1	-22%	28	7%	.
CC(=O)N(c1ccccc1)c1nnc(-c2cnc(C)cn2)s1	1%	29*	71%	68*	10%	?
CCOC(=O)N1CCC(c2cc(=O)n3[nH]c(-c4ccccc4)cc3n2)CC1	.	-3	-18%	2	15%	.
CC(C)(C)C(O)C(Cc1ccc(Cl)cc1Cl)n1cncn1 (centres undefined)	.	8	.	-13	.	.
Nc1cccc(NC(=O)CN2CCOCC2)c1	?	-2	-1%	.	-8%	?
CC(=O)Nc1ccccc1C(=O)OCC(=O)c1ccccc1Cl	?	24*	31%	53*	0%	0%
Cc1ccc(C23CC4CC(CC(CC(=O)N5CCOCC5)(C4)C2)C3)cc1	8.2µM*	-2	?	6	?	?
O=C(CCCCCNc1nc(=S)[nH]c2ccccc12)N1CCN(c2ccccn2)CC1	.	-4	.	-15	.	.
